# High-throughput results as filed in PubChem BioAssay.
# IMPase Li cell = IMPase inhibition in cells with lithium potentiation | Potency, µM (top dose mostly 59.4 µM), for inactives: at the top dose activity, negative = IMPase inhibition, actives largely listed as inhibitors | 210,000 tested, 0.35% active | CHO-M1 cells, IP1 TR-FRET (IP-One), carbachol + lithium | AID 1457;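 also: IP1 builds up when IMPase is blocked and the TR-FRET signal falls; potency is read from the fitted curve at half-maximal effect; plate controls were basal vehicle for no effect and high inhibitor control for full effect; nearly all actives have a fitted effect of over 50% in size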
#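 Readout is a homogeneous TR-FRET IP1 immunoassay (Ex 320, Em 665 and 620), where raised cytosolic IP1 lowers signal. Cells were CHO-M1 treated 30 min at 37C with test compounds plus a little lithium; AC50 values came from Hill-equation fitting.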
# 12-hLO inh = blocks human 12-lipoxygenase activity. purified 12-hLO, xylenol orange hydroperoxide absorbance. AID 1452. P18054. Potency, µM (series often up to 57.1 µM), for inactives: at the top dose activity change, negative = inhibition, usual class: inhibitors. 150,000 tested, 0.12% active; also: potency is read from the fitted curve at half-maximal effect; nearly all actives have a fitted effect of over 55% in size
#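 Lipoxygenase turnover measured by absorbance at 573 and 405 nm after Fe-XO development. Human 12hLO 150 nM, arachidonate 40 uM, pH 7.0 Hepes buffer with detergent; 15 min compound preincubation, 30 min reaction.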
# ALDH1A1 inh = inhibitors of human aldehyde dehydrogenase 1A1. Potency, µM (highest dose often 75.3 µM), for inactives: at the top dose activity, negative = inhibition, most hits filed as inhibitors. Purified ALDH1A1, NADH fluorescence, propionaldehyde substrate. P00352. 220,000 tested, 7.3% active. AID 1030; active = well fitted inhibition curve with a large enough effect, not every such curve was filed as active; inconclusive = small, poorly fitted or top-dose-only effect, or another doubt; inactive = no such curve, though single readings can be large or run the other way;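 also: potency is read from the fitted curve at half-maximal effect; plate controls were no enzyme wells and a reference inhibitor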
# PNC inhibitor = inhibitors of perinucleolar compartment assembly | PC3M PTB-GFP, PNC prevalence imaging, 16 h; hits give low values | activity change (PNC), negative = inhibition, % at 10 µM | 140,000 tested, 3.1% active | AID 2417;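 active = readout at or below -70, meaning at least 70% loss of cells showing the perinucleolar compartment, a nuclear body marking cancer cells; inconclusive = readout between -30 and a set limit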;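 also: plate controls were DMSO wells for no effect and camptothecin positive control wells for full effect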
#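 Compounds are pinned in duplicate onto adhered PC3M cells stably expressing GFP-tagged PTB and incubated 16 h at 37 C. Cells are then fixed, nuclei stained with Hoechst, and PNC-positive cells counted.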
# IMPase cell inh = membrane-permeable compound that blocks inositol monophosphatase | P97697 | 120,000 tested, under 10 active | CHO-M1 cells, IP1 accumulation, HTRF TR-FRET ratio | inhibition (IP1 accumulation), % at 46.1 µM; active = well fitted curve in the direction sought with a large enough effect in the signal ratio, not every such curve was filed as active; inconclusive = small, poorly fitted or top-dose-only effect, or a change in a side signal; inactive = no such curve, though single readings can be large or run the other way; the % refers to the signal ratio;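 also: cells stimulated with carbachol in lithium chloride buffer; plate controls were DMSO basal wells for no effect and reference inhibitor wells for full effect; higher means more IMPase inhibition seen as more IP1 and lower FRET ratio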
# Target sequence (P97697 whole entry, looked up): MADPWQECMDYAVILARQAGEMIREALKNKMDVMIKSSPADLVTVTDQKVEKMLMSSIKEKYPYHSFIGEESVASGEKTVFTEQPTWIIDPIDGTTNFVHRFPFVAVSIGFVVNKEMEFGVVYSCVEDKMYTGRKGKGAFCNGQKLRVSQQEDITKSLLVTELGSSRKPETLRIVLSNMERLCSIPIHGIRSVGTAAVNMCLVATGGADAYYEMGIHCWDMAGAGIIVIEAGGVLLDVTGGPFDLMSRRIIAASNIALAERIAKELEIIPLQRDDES
#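 The IP-One HTRF competitive assay in carbachol-stimulated CHO-M1 cells quantifies cellular IP1. Compounds spanned up to 46 uM final, and activity is expressed as AC50 from concentration-response fits of the ratio and donor data.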
# HPGD inh = inhibitors of human 15-hydroxyprostaglandin dehydrogenase (HPGD); purified HPGD, NADH fluorescence kinetic, PGE2 substrate; P15428; 150,000 tested, 4.3% active; Potency, µM, without a hit: at the top dose activity change, negative = inhibition, most hits filed as inhibitors; AID 894; active = well fitted inhibition curve with a large enough effect, not every such curve was filed as active; inconclusive = small, poorly fitted or top-dose-only effect, or another doubt; inactive = no such curve, though single readings can be large or run the other way; also: potency is read from the fitted curve at half-maximal effect
# Target sequence (P15428 whole entry, looked up): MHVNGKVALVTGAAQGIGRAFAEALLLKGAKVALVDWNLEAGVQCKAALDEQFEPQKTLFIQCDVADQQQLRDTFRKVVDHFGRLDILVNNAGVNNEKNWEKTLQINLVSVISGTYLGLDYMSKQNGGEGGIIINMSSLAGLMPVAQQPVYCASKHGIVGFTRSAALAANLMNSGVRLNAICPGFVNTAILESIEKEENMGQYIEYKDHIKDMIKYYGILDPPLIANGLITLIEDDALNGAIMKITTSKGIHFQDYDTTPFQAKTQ
#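 NADH formation kinetics: reaction with 30 uM PGE2 and 1 mM NAD+ (final), 20 nM enzyme, Tris-HCl pH 8 with Tween 20, after 15 min compound preincubation at room temperature. Fluorescence change, last versus first of five reads.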
# * hit, by the source's call; ? = inconclusive; · = no result given; [ ] = dose if it differs, or a comment. Shown are actives, neighbours in structure and some others; about 11% of the full set was active somewhere. Unless noted, calls follow the shape of the dose curve; as a rule, active = well fitted curve in the direction sought with a large enough effect; inconclusive = small, poorly fitted or top-dose-only effect, or another doubt; inactive = no such curve, though single readings can be large; an effect the other way counts as inactive or inconclusive. Unless noted, % is scaled to controls: 0 for no effect and ±100 for the full control effect.
SMILES,IMPase Li cell,12-hLO inh,ALDH1A1 inh,PNC inhibitor,IMPase cell inh,HPGD inh
Cc1nn(C(C)C(=O)Nc2sc3c(c2C#N)CCCC3)c(C)c1[N+](=O)[O-] (stereo unspecified),-4%[38.3 µM],-7%,-10%,70,3,-4%
CCc1ccc(-c2nc3cc(NC(=O)c4ccc(F)cc4)ccc3o2)cc1,·,·,·,·,-11,·
CCN1C(=O)CC(N2CCC(Nc3ccc(F)cc3)CC2)C1=O (stereo unspecified),19%[38.3 µM],2%,-7%,?,3,-10%
O=c1cnc2cnc(N3CCNCC3)nc2n1Cc1cccs1,32%,4%,?,·,·,?
CCOc1ccc(Cc2noc3c2C(=O)CC(C)(C)C3)cc1OCC,15%,·,11µM*,·,·,·
O=C(c1ccc(C(=O)N2CCCCCC2)cc1)N1CCCCCC1,0%,3%,18µM*,63,-6,7.9µM*
CC1=NNC(=O)C1CCC(=O)N/N=C/C(Br)=C/c1ccccc1 (stereo unspecified),·,1%,?,-115*,2,·
Cc1onc(-c2ccccc2Cl)c1C(=O)NC(=S)NCC(=O)c1ccccc1,10µM*,·,?,·,·,·
Nc1ccc(Cl)cc1Cl,-15%,-9%,-6%,·,·,-3%
CC(C)c1ccc(NC(=S)NNC(=O)c2cccs2)cc1,-3%,·,20µM*,·,·,·
C[N+]1(C)CCCC(OC(=O)C(O)(c2ccccc2)c2ccccc2)C1 (stereo unspecified),38%,6%,0%,·,·,2%
O=C(NC(Nc1nc2ccc([N+](=O)[O-])cc2s1)(C(F)(F)F)C(F)(F)F)c1cccnc1,16%,-4%,?,-17,6,-23%
CCOC(=O)c1c(NC(=O)CSc2n[nH]c(-c3ccco3)n2)sc(C)c1C,24%[38.3 µM],-16%,-13%,37,-6,16µM*
CC(CCC(=O)O)C1CCC2C3CC(O)[C@@H]4CC(O)CC[C@]4(C)C3CC[C@@]12C (stereo partly specified),12%,17%,11%,·,·,-7%
Cc1ccc(-c2sc(C(=O)Nc3ccc(Br)cc3)cc2CC(=O)O)cc1,·,·,·,·,-28,·
COC(=O)CC1C(=O)NCCN1C(=O)CSc1nnc(Nc2ccc(OC)cc2)s1 (stereo unspecified),26%[38.3 µM],9%,25µM*,31,3,?
COc1ccccc1NC(=O)c1cc2ccc(O)cc2o/c1=N\O,-1%[38.3 µM],-11%,-9%,0,7,-17%
O=C(CON1C(=O)c2ccccc2C1=O)c1ccccc1,10%,7%[11.4 µM],?,·,·,-5%
O=c1cc(-c2cccs2)oc2ccc(Cl)cc12,·,-4%,?,-5,-28,·
CC1=C(C(=O)Nc2ccccc2)C2(CCCCC2)C(C#N)=C(SCC(N)=O)N1,-25%[38.3 µM],-5%,-8%,21,0,-12%
CC1CCN(c2c(NCC3CCC(C(=O)N4CCCCC4)CC3)c(=O)c2=O)CC1 (stereo unspecified),-6%[38.3 µM],-5%,-8%,11,1,0.5µM*
O=C(OCC#CCSc1nc2ccccc2o1)c1cc2ccccc2o1,11%,6%,2%,74,9,-7%
